The values below come from PubChem BioAssay (NCI).

Structures are written as SMILES. Compounds without any hit were thinned out: in the full panel of roughly 83,000, 20% have a hit.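 A percent growth of 40 corresponds to 60% growth inhibition; 0 means no net growth; -100 means all cells died. Active threshold: below 10.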 Values without a mark were called inactive. The source made the active and inactive calls.

Among the test systems are HCT-15 colon; HT29 colon; SNB-75 CNS; SNB-19 CNS; U251 CNS; PC-3 prostate; SK-MEL-5 melanoma; UACC-62 melanoma; LOX IMVI melanoma; SK-MEL-28 melanoma; EKVX NSCLC; SN12C renal; UO-31 renal; TK-10 renal; ACHN renal; CAKI-1 renal; A498 renal; CCRF-CEM leukemia; MOLT-4 leukemia; SK-MEL-2 melanoma.
What all share (assay): NCI-60 one-dose screen, 48 h (100 = growth as untreated, 0 = no growth, -100 = all killed)
What all share (settings): 10 µM unless noted

With `COc1cc2c(cc1OC)C(Sc1ccc(C)cc1)c1c(nc(N)c(C#N)c1N)O2` (stereo unspecified), the growth in the experiment on HCT-15 colon is -74.3% (active); in the experiment on HT29 colon it was -21.2% (active); in the experiment with SNB-75 CNS it was 29%; with SNB-19 CNS, -68.9% (active); in the experiment on U251 CNS, -69.9% (active); in the experiment on PC-3 prostate, -71.1% (active). Further, the growth with SK-MEL-5 melanoma is -94.6% (active); in the experiment on UACC-62 melanoma, -45% (active); with LOX IMVI melanoma it was -90.5% (active); with SK-MEL-28 melanoma, -80.3% (active); in the experiment on EKVX NSCLC, -84.3% (active); in the experiment with SN12C renal, -64.3% (active). The growth was -99.7% (active) with UO-31 renal; -63.6% (active) in the experiment with TK-10 renal; -95.8% (active) in the experiment with ACHN renal; -62.9% (active) with CAKI-1 renal; -54.7% (active) in the experiment with A498 renal; 2.14% (active) in the experiment on CCRF-CEM leukemia. Further, the growth in the experiment with MOLT-4 leukemia was -9.07% (active).

Consider `COC[C@]12CCC(C)(C)C[C@H]1C1=CC[C@@H]3[C@@]4(C)CCCNC(C)(C)[C@@H]4CC[C@@]3(C)[C@]1(C)CC2`, for which the growth with HCT-15 colon was -86.5% (active); with HT29 colon, -28% (active); with SNB-75 CNS it was 12%; with SNB-19 CNS, -2.59% (active); in the experiment with U251 CNS, -58.1% (active); with PC-3 prostate, 0.7% (active). The growth with SK-MEL-5 melanoma is -98.1% (active); in the experiment with UACC-62 melanoma, -74% (active); in the experiment with LOX IMVI melanoma, -94.6% (active); in the experiment with SK-MEL-28 melanoma, -79.4% (active); in the experiment with EKVX NSCLC, -83.4% (active); in the experiment with SN12C renal, 29.9%. For the same compound, the growth is -50.2% (active) in the experiment on UO-31 renal; 64.7% in the experiment on TK-10 renal; -10.6% (active) in the experiment with ACHN renal; -29.4% (active) in the experiment on CAKI-1 renal; 37.1% in the experiment on A498 renal; -35% (active) in the experiment with MOLT-4 leukemia.

With `CC(=O)c1cc(C(=O)c2ccc(Br)cc2)n2cc(C)cc(C)c12`, the growth was 74.6% in the experiment with HCT-15 colon; 94.9% with HT29 colon; 89.8% in the experiment with SNB-75 CNS; 90.5% in the experiment with SNB-19 CNS; 101% in the experiment with U251 CNS; 87.1% in the experiment on PC-3 prostate. In addition, the growth is 66.3% in the experiment with SK-MEL-5 melanoma; 82.6% in the experiment with UACC-62 melanoma; 86.3% with LOX IMVI melanoma; 92.4% with SK-MEL-28 melanoma; 102% in the experiment with SK-MEL-2 melanoma; 90.8% with SN12C renal. The growth was 84.8% in the experiment with UO-31 renal; 103% in the experiment on TK-10 renal; 98.9% in the experiment on ACHN renal; 97% in the experiment on CCRF-CEM leukemia; 87% in the experiment on MOLT-4 leukemia.

With `O=C1Nc2ccccc2/C1=C/c1ccc(CO)n1-c1ccc(Cl)cc1`, the growth in the experiment on HCT-15 colon was 24%; in the experiment with HT29 colon it was 26.7%; in the experiment on SNB-75 CNS it was 32.8%; with SNB-19 CNS, 66.1%; with PC-3 prostate it was 53.5%; with SK-MEL-5 melanoma it was 51.9%. The growth was 33.9% in the experiment on UACC-62 melanoma; 43.5% in the experiment on LOX IMVI melanoma; 57.7% in the experiment on SK-MEL-28 melanoma; 47.7% with SK-MEL-2 melanoma; 63.6% in the experiment with EKVX NSCLC; 65.2% in the experiment with SN12C renal. The growth with UO-31 renal is 59.2%; in the experiment on TK-10 renal, 115%; in the experiment with ACHN renal, 56.1%; with CAKI-1 renal, 52.8%; in the experiment with A498 renal it was 35.4%; in the experiment on CCRF-CEM leukemia it was 33%. Further, the growth in the experiment on MOLT-4 leukemia is 26.7%.

`NC(N)=Nc1ccc(Oc2cccc(NC(N)=Nc3ccc(Br)c(C(F)(F)F)c3)c2)cc1`: the growth is 83.1% in the experiment with HCT-15 colon; 40.1% with HT29 colon; 62.5% in the experiment with SNB-75 CNS; 10.2% in the experiment on SNB-19 CNS; 21.4% in the experiment on U251 CNS; 36.8% with SK-MEL-5 melanoma. The growth with UACC-62 melanoma was 44.2%; in the experiment on LOX IMVI melanoma, -58.9% (active); with SK-MEL-28 melanoma, 64.1%; with SK-MEL-2 melanoma, 83.2%; in the experiment on EKVX NSCLC, 59.3%; in the experiment on SN12C renal it was 24.5%. Further, the growth with UO-31 renal is 89.3%; in the experiment with TK-10 renal, 65.3%; in the experiment on ACHN renal, 92.9%; with CAKI-1 renal, 72%; in the experiment on A498 renal it was 48.4%; in the experiment with CCRF-CEM leukemia it was 53.3%. In the experiment on MOLT-4 leukemia, the growth is 49.3%.

`O=C(CSc1nc2ccccc2c(=O)n1-c1ccccc1)Nc1cccc(C(=O)/C=C/c2ccccc2)c1`: the growth in the experiment on HCT-15 colon was 76.4%; in the experiment on HT29 colon, 96.4%; in the experiment with SNB-75 CNS it was 75.6%; in the experiment with SNB-19 CNS, 85.5%; in the experiment on U251 CNS, 71.2%; in the experiment on SK-MEL-5 melanoma, 99.5%. Also, the growth with UACC-62 melanoma is 88.7%; in the experiment on LOX IMVI melanoma, 86.1%; in the experiment with SK-MEL-2 melanoma, 100%; in the experiment on EKVX NSCLC, 96.7%; in the experiment on SN12C renal, 98.4%; with UO-31 renal, 76%. Besides, the growth in the experiment on TK-10 renal is 107%; in the experiment with ACHN renal it was 102%; in the experiment on CAKI-1 renal, 86%; in the experiment on A498 renal it was 98%; in the experiment on CCRF-CEM leukemia, 90.3%; with MOLT-4 leukemia, 88.6%.

`CC(=O)c1ccc(Nc2nc(SCC(C)C)nc(-c3ccccc3)c2C#N)cc1`: the growth was 95.3% in the experiment with HCT-15 colon; 106% with HT29 colon; 93.3% in the experiment on SNB-75 CNS; 38.5% in the experiment on SNB-19 CNS; 32.4% in the experiment on U251 CNS; 99.7% in the experiment with SK-MEL-5 melanoma. Further, the growth with UACC-62 melanoma was 75.3%; in the experiment on LOX IMVI melanoma, 86.9%; with SK-MEL-28 melanoma it was 101%; with SK-MEL-2 melanoma, 76.7%; in the experiment with SN12C renal, 95.9%; in the experiment with UO-31 renal it was 111%. In addition, the growth in the experiment with TK-10 renal was 98.4%; in the experiment with ACHN renal, 47.8%; with CAKI-1 renal, 69.6%; with A498 renal it was 107%; with CCRF-CEM leukemia it was 102%; with MOLT-4 leukemia, 102%.

For `CCCCCc1ccc(S(=O)(=O)Nc2cccc(-c3csc(NC(=O)CN4CCN(CCO)CC4)n3)c2)cc1`, the growth in the experiment on HCT-15 colon was 51.3%; in the experiment with HT29 colon it was 35.6%; in the experiment with SNB-75 CNS, 88%; in the experiment with SNB-19 CNS, 82.6%; with U251 CNS, 55.4%; in the experiment on SK-MEL-5 melanoma it was 51.7%. Besides, the growth in the experiment on UACC-62 melanoma was 90%; in the experiment with LOX IMVI melanoma it was -45.9% (active); with SK-MEL-28 melanoma, 79.4%; with SK-MEL-2 melanoma, 99.7%; with EKVX NSCLC, 81.4%; with SN12C renal, 86.6%. For the same compound, the growth in the experiment with UO-31 renal is 79.9%; with TK-10 renal, 113%; with ACHN renal, 101%; in the experiment on CAKI-1 renal, 76.2%; in the experiment on CCRF-CEM leukemia it was 53.8%; with MOLT-4 leukemia, 58.8%.
